Data as given in the supplement of paper PMC10849652.
Of roughly 8,800 targets only a part is listed; those with a hit were picked by preference. About 0.5% of all pairs of compound and target were hits.

Assays:
Test in all cases: log2 fold change, soluble protein after heating vs DMSO (PISA); higher = thermal stabilisation; K562 lysate, 10 uM; active = over 0.2 and 3.5 SD of the protein, either way, in both replicates (recomputed)
[1] = compound: C1=CC=C(C=C1)[C@H](COC2=CC3=C(C=C2)NC(=O)N3)NC(=O)C4=CC=CN(C4=O)CC5=CC(=C(C=C5)F)F
Summary of the method: (§1)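 Quantification was by TMTpro 16plex LC-MS/MS with equalised channel sums, applied to the supernatant after 21,000xg for 90 min. Samples were crude K562 extract at 1 mg/mL protein in PBS pH 7.4 with 1 mM MgCl2, treated with 10 μM compound for 30 min, heated for 3 min across 48°C-58°C, pooled and brought to 0.5% NP-40 at 4°C. Values are log-two fold changes in thermal stability relative to solvent controls, from duplicates.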

[2] = compound: CC1=C(SC2=C1C(=N[C@H](C3=NN=C(N32)C)CC(=O)N)C4=CC=C(C=C4)Cl)C
Summary of the method: as §1

[3] = compound: CC1=C2C(=CC=C1)N=C(N(C2=O)C3=CC=CC=C3C)CN4C=NC5=C(N=CN=C54)N
Summary of the method: as §1

[4] = compound: Cc1sc2c(c1C)C(c1ccc(Cl)cc1)=N[C@@H](CC(=O)OC(C)(C)C)c1nnc(C)n1-2
Summary of the method: as §1

[5] = compound: c1ccc([C@@H]2C[C@H]2NC2CCNCC2)cc1
Summary of the method: as §1

Measured: log2 fold change

TTL (UniProt Q8NG68)
inactive: [1] 0.004 | [2] -0.029 | [3] 0.145 | [4] 0.014 | [5] 0.104

TBC1D20 isoform 3 (UniProt Q96BZ9)
inactive: [1] -0.08 | [2] -0.07 | [3] 0.005 | [4] -0.007 | [5] 0.015

TJP1 (UniProt G3V1L9)
inactive: [1] -0.025 | [2] -0.014 | [3] 0.127 | [4] 0.009 | [5] -0.007

TDRKH (UniProt Q9Y2W6)
inactive: [1] -0.02 | [2] -0.028 | [3] 0.1 | [4] 0.005 | [5] -0.053

TRIM23 (UniProt P36406)
inactive: [1] 0.036 | [2] -0.05 | [3] 0.052 | [4] 0.034 | [5] -0.275

UBR5 (UniProt O95071)
inactive: [1] -0.011 | [2] 0.012 | [3] 0.012 | [4] -0.018 | [5] 0.01

TLE3 isoform 4 (UniProt Q04726)
inactive: [1] 0.01 | [2] -0.033 | [3] 0.024 | [4] 0.025 | [5] 0.007

TTC5 (UniProt Q8N0Z6)
inactive: [1] -0.022 | [2] 0.009 | [3] 0.035 | [4] 0.039 | [5] 0.002

TUBAL3 (UniProt A6NHL2)
inactive: [1] -0.034 | [2] -0.051 | [3] 0.045 | [4] -0.189 | [5] -0.255

TRIM56 (UniProt Q9BRZ2)
inactive: [1] -0.057 | [2] -0.009 | [3] 0.076 | [4] 0.003 | [5] 0.099

TUBB6 (UniProt Q9BUF5)
inactive: [1] -0.005 | [2] 0.033 | [3] 0.02 | [4] 0.017 | [5] 0.027

TGFBRAP1 (UniProt Q8WUH2)
Chain of UniProt Q8WUH2 (Q8WUH2 whole entry, looked up): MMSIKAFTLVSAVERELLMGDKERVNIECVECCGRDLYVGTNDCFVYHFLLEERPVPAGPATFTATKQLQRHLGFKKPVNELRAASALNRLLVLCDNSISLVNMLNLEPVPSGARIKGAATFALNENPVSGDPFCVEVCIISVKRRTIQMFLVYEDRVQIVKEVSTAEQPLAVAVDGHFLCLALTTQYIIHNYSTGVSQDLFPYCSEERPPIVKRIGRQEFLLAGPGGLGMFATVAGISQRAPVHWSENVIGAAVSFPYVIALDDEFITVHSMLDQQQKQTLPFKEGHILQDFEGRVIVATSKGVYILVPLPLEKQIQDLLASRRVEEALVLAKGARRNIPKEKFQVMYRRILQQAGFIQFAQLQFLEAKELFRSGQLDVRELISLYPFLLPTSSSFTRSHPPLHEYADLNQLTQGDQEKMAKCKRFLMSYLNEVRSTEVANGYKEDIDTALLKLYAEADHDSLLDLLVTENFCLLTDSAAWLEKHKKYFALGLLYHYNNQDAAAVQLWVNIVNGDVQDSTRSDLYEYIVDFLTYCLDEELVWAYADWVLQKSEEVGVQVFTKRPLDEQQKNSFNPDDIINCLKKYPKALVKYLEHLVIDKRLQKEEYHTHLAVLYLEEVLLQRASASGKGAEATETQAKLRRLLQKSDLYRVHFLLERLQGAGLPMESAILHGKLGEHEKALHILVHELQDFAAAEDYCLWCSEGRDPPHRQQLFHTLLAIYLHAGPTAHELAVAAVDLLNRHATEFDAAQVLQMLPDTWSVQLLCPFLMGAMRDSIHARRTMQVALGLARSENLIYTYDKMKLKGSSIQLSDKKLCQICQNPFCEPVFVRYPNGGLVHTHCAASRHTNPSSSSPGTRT
inactive: [1] -0.035 | [2] 0.024 | [3] 0 | [4] 0.05 | [5] -0.014

TRAPPC12 (UniProt Q8WVT3)
inactive: [1] 0.005 | [2] -0.016 | [3] -0.023 | [4] 0.003 | [5] 0.015

TCP11L1 (UniProt Q9NUJ3)
inactive: [1] -0.023 | [2] -0.031 | [3] -0.02 | [4] -0.021 | [5] -0.095

TMEM199 (UniProt Q8N511)
inactive: [1] 0.005 | [2] -0.002 | [3] 0.07 | [4] -0.046 | [5] -0.029

TDRD3 isoform 3 (UniProt Q9H7E2)
inactive: [1] 0.082 | [2] 0.037 | [3] 0.027 | [4] 0.065 | [5] -0.01

TRADD (UniProt Q15628)
inactive: [1] -0.051 | [2] -0.016 | [3] 0.112 | [4] 0.05 | [5] 0.033

UBE2H (UniProt P62256)
Chain of UniProt P62256 (P62256 whole entry, looked up): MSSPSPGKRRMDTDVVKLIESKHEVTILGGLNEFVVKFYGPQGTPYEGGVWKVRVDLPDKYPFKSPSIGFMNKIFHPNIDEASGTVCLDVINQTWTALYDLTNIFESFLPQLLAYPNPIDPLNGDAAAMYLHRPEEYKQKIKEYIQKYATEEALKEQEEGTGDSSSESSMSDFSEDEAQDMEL
inactive: [1] 0.024 | [2] 0.02 | [3] 0.012 | [4] -0.046 | [5] 0.095

TIMELESS (UniProt Q9UNS1)
inactive: [1] -0.013 | [2] 0.011 | [3] 0.01 | [4] 0.012 | [5] 0.02

THAP9 (UniProt Q9H5L6)
inactive: [1] 0.024 | [2] 0.039 | [3] 0.165 | [4] -0.194 | [5] -0.284

TNIK (UniProt C9J338)
inactive: [1] -0.028 | [2] 0.067 | [3] 0.135 | [4] -0.225 | [5] -0.375

TECR (UniProt Q9NZ01)
inactive: [1] -0.131 | [2] 0.083 | [3] 0.015 | [4] 0.017 | [5] 0.046

TUBA4A (UniProt P68366)
inactive: [1] -0.068 | [2] 0.013 | [3] 0.03 | [4] -0.024 | [5] 0.019

THADA (UniProt Q6YHU6)
inactive: [1] -0.028 | [2] -0.016 | [3] 0.069 | [4] 0.007 | [5] 0.028

TPM4 isoform 2 (UniProt P67936)
inactive: [1] -0.059 | [2] -0.012 | [3] 0.02 | [4] 0.053 | [5] 0.1

TBRG4 (UniProt Q969Z0)
inactive: [1] -0.071 | [2] 0.024 | [3] 0.018 | [4] 0.052 | [5] 0.094

UFM1 (UniProt P61960)
Chain of UniProt P61960 (P61960 whole entry, looked up): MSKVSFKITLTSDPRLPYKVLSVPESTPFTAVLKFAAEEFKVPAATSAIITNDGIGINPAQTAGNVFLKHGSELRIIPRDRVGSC
inactive: [1] 0.015 | [2] -0.085 | [3] -0.103 | [4] -0.019 | [5] 0.297

TTK (UniProt P33981)
Chain of UniProt P33981 (P33981 whole entry, looked up): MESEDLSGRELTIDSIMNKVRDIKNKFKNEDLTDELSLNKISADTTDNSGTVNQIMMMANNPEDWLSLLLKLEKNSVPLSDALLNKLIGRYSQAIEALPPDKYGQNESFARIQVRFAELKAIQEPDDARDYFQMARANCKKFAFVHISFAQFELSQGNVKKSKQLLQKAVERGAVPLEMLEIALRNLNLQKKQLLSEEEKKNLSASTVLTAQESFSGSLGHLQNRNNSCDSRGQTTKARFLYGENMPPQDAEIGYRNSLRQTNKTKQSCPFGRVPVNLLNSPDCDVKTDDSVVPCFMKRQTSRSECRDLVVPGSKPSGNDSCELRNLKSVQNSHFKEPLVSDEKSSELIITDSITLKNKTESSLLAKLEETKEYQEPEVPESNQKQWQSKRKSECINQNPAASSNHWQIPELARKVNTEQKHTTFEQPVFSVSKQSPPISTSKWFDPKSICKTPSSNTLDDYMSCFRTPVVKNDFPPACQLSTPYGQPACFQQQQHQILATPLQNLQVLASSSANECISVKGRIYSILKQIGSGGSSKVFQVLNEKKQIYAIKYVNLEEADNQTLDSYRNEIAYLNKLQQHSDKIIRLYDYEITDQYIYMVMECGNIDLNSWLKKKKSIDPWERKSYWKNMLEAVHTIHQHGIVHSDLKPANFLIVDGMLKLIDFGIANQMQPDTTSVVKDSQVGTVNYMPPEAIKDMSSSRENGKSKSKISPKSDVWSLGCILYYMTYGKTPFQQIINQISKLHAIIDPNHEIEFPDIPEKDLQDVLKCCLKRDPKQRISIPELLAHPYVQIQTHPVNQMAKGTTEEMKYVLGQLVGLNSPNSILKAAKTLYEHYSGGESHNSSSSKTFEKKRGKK
inactive: [1] -0.016 | [2] -0.003 | [3] 0.068 | [4] 0.02 | [5] 0.003

TUBA3C (UniProt P0DPH7)
Chain of UniProt P0DPH7 (P0DPH7 whole entry, looked up): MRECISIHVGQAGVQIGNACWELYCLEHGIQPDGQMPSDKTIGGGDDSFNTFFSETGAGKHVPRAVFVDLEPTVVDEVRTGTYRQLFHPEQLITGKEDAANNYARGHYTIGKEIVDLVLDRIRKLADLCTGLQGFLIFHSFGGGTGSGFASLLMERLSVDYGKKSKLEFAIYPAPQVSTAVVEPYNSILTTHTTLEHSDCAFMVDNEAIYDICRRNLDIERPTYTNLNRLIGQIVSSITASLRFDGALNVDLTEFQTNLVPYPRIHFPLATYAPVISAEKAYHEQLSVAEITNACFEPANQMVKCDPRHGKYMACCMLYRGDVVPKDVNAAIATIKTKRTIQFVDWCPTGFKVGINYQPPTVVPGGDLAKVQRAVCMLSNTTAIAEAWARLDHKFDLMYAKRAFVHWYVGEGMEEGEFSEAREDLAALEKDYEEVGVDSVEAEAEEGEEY
inactive: [1] 0.012 | [2] 0.022 | [3] 0.029 | [4] -0.017 | [5] -0.074

TRAPPC6A isoform 2 (UniProt O75865)
inactive: [1] 0.025 | [2] 0.046 | [3] -0.043 | [4] -0.003 | [5] 0.014

TCF3 (UniProt P15923)
inactive: [1] -0.029 | [2] 0.006 | [3] -0.004 | [4] -0.032 | [5] -0.08

TBC1D2B (UniProt Q9UPU7)
inactive: [1] -0.024 | [2] 0.139 | [3] -0.048 | [4] -0.065 | [5] -0.008

TOX4 (UniProt O94842)
inactive: [1] -0.011 | [2] 0.001 | [3] -0.021 | [4] -0.019 | [5] -0.146

TMOD1 (UniProt P28289)
inactive: [1] -0.003 | [2] 0.021 | [3] 0.043 | [4] 0.017 | [5] 0.002

TYMS (UniProt P04818)
inactive: [1] -0.005 | [2] 0.02 | [3] -0.005 | [4] 0.012 | [5] 0.014

TTMP isoform 3 (UniProt Q5BVD1)
inactive: [1] -0.051 | [2] 0.091 | [3] 0.135 | [4] -0.148 | [5] -0.498

TTC4 (UniProt O95801)
inactive: [1] -0.018 | [2] -0.003 | [3] 0.001 | [4] 0.033 | [5] -0.013

TMEM87A (UniProt Q8NBN3)
inactive: [1] 0.066 | [2] -0.014 | [3] -0.011 | [4] -0.011 | [5] -0.128

TRIM33 isoform 2 (UniProt Q9UPN9)
inactive: [1] 0.003 | [2] 0.009 | [3] 0.022 | [4] 0.011 | [5] 0.005

TBL2 (UniProt Q9Y4P3)
inactive: [1] 0.01 | [2] 0.057 | [3] 0.033 | [4] 0.039 | [5] 0.071

TPX2 (UniProt Q9ULW0)
Chain of UniProt Q9ULW0 (Q9ULW0 whole entry, looked up): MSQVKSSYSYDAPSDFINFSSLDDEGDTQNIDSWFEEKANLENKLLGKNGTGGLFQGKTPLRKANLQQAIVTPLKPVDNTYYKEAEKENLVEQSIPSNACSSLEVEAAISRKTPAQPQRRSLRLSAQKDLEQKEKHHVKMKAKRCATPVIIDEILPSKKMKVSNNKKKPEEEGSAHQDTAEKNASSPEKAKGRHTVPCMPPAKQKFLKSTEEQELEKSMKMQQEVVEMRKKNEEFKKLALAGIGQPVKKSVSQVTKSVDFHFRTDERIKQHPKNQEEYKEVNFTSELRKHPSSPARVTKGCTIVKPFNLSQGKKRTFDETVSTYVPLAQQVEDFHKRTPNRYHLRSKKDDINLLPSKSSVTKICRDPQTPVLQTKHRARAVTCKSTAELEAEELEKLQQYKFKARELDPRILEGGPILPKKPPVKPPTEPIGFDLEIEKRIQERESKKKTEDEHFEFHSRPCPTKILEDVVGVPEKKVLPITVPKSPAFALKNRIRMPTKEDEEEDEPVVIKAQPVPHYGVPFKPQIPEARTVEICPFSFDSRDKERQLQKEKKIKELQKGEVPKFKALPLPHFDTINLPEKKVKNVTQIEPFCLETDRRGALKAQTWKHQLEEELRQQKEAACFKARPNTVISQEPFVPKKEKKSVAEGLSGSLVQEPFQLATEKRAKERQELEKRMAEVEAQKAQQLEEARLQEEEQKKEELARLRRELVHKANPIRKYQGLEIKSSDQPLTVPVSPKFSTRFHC
inactive: [1] 0.04 | [2] -0.006 | [3] 0.008 | [4] -0.003 | [5] 0

UBA1 (UniProt P22314)
inactive: [1] -0.018 | [2] 0.043 | [3] 0 | [4] 0.045 | [5] 0.04

TMPO (UniProt P42166)
inactive: [1] -0.013 | [2] 0.015 | [3] 0.015 | [4] 0.011 | [5] 0.059

TRIM11 (UniProt Q96F44)
inactive: [1] 0.028 | [2] 0.035 | [3] 0.04 | [4] -0.011 | [5] -0.001

UBR4 (UniProt Q5T4S7)
inactive: [1] -0.012 | [2] -0.008 | [3] 0.012 | [4] 0.012 | [5] -0.003

UBP1 (UniProt Q9NZI7)
inactive: [1] 0.082 | [2] -0.057 | [3] -0.018 | [4] 0.009 | [5] 0.056

UBE3C (UniProt Q15386)
inactive: [1] -0.027 | [2] -0.04 | [3] 0.127 | [4] 0.066 | [5] 0.039

TUBGCP3 (UniProt Q96CW5)
inactive: [1] -0.007 | [2] -0.004 | [3] 0.011 | [4] 0.008 | [5] 0.037

TPP2 (UniProt Q5VZU9)
inactive: [1] 0.004 | [2] -0.117 | [3] 0.001 | [4] 0.034 | [5] -0.08

UBR3 isoform 4 (UniProt Q6ZT12)
Chain of UniProt Q6ZT12 (Q6ZT12 whole entry, looked up): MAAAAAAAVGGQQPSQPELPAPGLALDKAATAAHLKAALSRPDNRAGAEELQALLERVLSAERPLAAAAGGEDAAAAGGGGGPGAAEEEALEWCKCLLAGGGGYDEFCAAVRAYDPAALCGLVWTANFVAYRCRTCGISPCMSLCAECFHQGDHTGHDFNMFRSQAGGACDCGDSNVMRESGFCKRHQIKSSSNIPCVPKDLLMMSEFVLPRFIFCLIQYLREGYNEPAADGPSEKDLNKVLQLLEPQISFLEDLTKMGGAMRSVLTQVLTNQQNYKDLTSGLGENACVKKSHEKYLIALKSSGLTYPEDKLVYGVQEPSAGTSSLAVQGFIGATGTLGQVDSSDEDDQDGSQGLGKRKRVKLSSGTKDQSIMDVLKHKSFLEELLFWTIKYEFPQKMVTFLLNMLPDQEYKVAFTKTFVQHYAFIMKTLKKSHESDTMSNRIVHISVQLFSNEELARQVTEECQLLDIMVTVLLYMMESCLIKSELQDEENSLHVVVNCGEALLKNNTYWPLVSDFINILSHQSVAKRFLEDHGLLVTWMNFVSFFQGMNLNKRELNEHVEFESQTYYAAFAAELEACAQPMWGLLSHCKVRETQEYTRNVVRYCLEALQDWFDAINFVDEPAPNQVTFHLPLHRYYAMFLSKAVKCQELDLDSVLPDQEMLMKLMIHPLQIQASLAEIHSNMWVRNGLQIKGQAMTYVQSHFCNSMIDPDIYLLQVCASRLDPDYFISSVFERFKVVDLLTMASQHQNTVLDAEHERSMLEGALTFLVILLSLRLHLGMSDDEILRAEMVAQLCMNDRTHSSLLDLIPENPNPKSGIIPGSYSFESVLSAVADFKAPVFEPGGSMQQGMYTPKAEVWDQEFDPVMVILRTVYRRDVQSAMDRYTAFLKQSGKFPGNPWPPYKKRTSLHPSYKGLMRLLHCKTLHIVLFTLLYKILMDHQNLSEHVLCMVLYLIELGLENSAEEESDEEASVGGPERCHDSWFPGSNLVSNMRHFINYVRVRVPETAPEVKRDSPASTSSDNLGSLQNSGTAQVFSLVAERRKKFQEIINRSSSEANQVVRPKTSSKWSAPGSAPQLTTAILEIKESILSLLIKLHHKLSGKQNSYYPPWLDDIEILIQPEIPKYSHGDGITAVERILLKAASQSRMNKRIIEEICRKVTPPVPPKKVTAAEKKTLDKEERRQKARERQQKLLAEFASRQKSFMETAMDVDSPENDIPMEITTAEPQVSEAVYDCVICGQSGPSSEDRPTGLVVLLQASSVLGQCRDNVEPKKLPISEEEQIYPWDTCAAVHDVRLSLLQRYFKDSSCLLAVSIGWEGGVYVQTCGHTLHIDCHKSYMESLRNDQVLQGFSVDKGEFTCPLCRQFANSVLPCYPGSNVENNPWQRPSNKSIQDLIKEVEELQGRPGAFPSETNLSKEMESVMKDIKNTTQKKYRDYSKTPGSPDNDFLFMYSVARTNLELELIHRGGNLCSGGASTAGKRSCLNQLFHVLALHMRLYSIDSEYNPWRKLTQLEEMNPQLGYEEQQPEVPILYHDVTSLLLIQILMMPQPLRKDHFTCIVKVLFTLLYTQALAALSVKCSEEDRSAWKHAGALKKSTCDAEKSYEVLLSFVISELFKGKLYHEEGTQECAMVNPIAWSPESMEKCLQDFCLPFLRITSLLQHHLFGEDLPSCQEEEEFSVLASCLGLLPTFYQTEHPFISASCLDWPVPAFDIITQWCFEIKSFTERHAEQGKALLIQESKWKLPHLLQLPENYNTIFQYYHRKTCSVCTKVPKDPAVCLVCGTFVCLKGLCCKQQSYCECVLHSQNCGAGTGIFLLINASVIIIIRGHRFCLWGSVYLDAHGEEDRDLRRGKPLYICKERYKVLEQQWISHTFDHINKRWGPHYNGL
inactive: [1] -0.027 | [2] -0.032 | [3] 0.009 | [4] -0.016 | [5] 0.076

TRNAU1AP (UniProt Q9NX07)
inactive: [1] -0.068 | [2] -0.008 | [3] 0.195 | [4] -0.025 | [5] -0.048

TOE1 (UniProt Q96GM8)
inactive: [1] 0.063 | [2] -0.01 | [3] 0.03 | [4] 0.032 | [5] 0.01

TRIM25 (UniProt Q14258)
inactive: [1] 0.047 | [2] 0.001 | [3] 0.001 | [4] 0.013 | [5] 0.044
